Test results reported in PubChem BioAssay (EPA / NIEHS).
Results filed as inconclusive are left out. Calls of active or inactive are those of the source. The calls were made as follows: active = hit-call score of the fitted dose curve at least 0.9, where 1 is the maximum; inconclusive = response in the unintended direction; inactive = score below 0.9.

These molecules were tested against human Phosphodiesterase 10 (PDE10), PDE10A (gene 10846) (UniProt Q9Y233) (assay: NVS_ENZ_hPDE10: NovaScreen (NVS) Enzymatic Assay for human Phosphodiesterase 10 (PDE10) (AID 2283195)).
Chain of human Phosphodiesterase 10 (PDE10), PDE10A (gene 10846) (Q9Y233 whole entry, looked up): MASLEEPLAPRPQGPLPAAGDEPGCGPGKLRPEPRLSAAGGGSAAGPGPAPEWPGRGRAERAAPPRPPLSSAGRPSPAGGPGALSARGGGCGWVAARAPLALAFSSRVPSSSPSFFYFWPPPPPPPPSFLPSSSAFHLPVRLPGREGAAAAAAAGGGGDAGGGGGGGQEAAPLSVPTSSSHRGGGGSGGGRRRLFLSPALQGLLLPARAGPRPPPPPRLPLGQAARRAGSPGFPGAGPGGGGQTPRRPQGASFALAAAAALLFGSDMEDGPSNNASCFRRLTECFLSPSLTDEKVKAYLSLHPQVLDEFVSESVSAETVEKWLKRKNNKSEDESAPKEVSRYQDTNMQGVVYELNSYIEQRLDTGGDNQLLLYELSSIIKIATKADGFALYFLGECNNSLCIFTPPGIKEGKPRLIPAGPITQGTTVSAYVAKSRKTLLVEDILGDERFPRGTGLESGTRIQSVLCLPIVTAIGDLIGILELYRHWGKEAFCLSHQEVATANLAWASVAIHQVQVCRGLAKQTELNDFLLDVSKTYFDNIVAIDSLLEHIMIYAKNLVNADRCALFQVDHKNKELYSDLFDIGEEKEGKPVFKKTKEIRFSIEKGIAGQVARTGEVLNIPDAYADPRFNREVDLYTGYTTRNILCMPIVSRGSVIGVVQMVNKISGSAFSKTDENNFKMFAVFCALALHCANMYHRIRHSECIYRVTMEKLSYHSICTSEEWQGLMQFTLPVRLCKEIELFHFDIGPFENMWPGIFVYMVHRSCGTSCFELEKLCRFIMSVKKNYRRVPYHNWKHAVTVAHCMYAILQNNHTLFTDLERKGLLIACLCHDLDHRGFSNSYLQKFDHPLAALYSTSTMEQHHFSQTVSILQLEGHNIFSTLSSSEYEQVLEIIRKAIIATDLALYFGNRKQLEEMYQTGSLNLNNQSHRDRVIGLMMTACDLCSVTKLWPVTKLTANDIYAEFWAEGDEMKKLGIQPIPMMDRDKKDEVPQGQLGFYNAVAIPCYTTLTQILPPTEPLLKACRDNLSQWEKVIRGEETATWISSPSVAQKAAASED
How it was run: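 Fluorescence readout after mobility-shift separation of substrate and product, 1 h reaction with recombinant human enzyme. Single-concentration duplicates at 25 uM, then concentration-response up to 50 uM for chemicals reaching threshold; DMSO baseline.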

| Compound | outcome | AC50 |
| --- | --- | --- |
| O=C(Cl)c1ccc(Cl)cc1 | inactive | – |
| CCCCC(CC)CO[N+](=O)[O-] (centres undefined) | inactive | – |
| Nc1cccc2ccccc12 | – | 9860 nM (active) |
| CN(CCCC(=O)c1cccnc1)N=O | inactive | – |
| Nc1ccc(Cl)cc1C(=O)c1ccccc1 | inactive | – |
| Nc1ncc([N+](=O)[O-])s1 | inactive | – |
| ClC1=C(Cl)[C@]2(Cl)[C@@H]3[C@@H](Cl)[C@@H](Cl)C[C@@H]3[C@@]1(Cl)C2(Cl)Cl | inactive | – |
| O=Cc1cccc(Oc2ccccc2)c1 | inactive | – |
| CC(Br)C(=O)O (centres undefined) | inactive | – |
| ClCCBr | inactive | – |
| COc1cccc(C=O)c1 | inactive | – |
| CC(C)c1ccc(CO)cc1 | inactive | – |

What follows are molecules tested against human Phosphoinositide 3-kinase alpha (PI3Ka), PIK3CA (gene 5290) (UniProt P42336) (assay: NVS_ENZ_hPI3Ka: NovaScreen (NVS) Enzymatic Assay for human Phosphoinositide 3-kinase alpha (PI3Ka) (AID 2283196)).
Chain of human Phosphoinositide 3-kinase alpha (PI3Ka), PIK3CA (gene 5290) (P42336 whole entry, looked up): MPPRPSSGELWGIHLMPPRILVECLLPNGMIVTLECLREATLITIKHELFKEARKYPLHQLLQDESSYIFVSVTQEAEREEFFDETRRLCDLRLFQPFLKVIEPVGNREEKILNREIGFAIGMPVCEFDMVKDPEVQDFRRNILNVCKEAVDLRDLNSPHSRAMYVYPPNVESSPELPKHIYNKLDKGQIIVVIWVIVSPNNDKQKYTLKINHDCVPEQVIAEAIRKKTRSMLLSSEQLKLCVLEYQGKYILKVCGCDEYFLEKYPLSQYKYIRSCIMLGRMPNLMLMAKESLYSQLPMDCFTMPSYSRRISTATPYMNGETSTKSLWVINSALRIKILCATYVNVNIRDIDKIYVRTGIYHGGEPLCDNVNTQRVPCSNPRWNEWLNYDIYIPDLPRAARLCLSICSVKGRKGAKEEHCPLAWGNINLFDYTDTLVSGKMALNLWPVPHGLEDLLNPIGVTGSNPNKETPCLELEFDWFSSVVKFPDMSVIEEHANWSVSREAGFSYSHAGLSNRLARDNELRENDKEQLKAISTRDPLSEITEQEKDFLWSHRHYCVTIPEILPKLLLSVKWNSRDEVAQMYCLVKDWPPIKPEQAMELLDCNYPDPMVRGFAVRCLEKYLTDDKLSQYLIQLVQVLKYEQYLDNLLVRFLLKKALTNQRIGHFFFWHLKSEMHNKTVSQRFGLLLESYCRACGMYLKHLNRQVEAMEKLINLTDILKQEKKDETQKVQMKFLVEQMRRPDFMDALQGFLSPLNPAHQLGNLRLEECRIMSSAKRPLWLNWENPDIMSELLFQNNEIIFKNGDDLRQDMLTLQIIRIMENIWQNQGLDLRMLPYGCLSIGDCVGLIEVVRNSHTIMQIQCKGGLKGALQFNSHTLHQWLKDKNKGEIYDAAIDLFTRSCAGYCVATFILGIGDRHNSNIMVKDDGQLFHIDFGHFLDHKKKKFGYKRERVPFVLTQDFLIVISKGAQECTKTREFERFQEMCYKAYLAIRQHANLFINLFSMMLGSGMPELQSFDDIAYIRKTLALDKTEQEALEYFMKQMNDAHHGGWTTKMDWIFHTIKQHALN
How it was run: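 Chemicals were first screened at 25 uM in duplicate, then hits were run as concentration series up to 50 uM. Enzyme activity was measured by fluorescence after mobility-shift separation, with loss of signal relative to DMSO taken as activity.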

| Compound | outcome | AC50 |
| --- | --- | --- |
| C(=NC1CCCCC1)=NC1CCCCC1 | inactive | – |
| CCNc1nc(NC(C)(C)C)nc(SC)n1 | inactive | – |
| COP(=S)(OC)Oc1c(Cl)cc(C)cc1Cl | inactive | – |
| COP(=S)(OC)Oc1cc(Cl)c(Cl)cc1Cl | inactive | – |
| O=[N+]([O-])c1ccc2c3c(cccc13)CC2 | inactive | – |
| ClCCBr | – | 383 nM (active) |
| CC(C)C1CCC(Cc2ccc(Cl)cc2)C1(O)Cn1cncn1 (centres undefined) | inactive | – |

What follows are molecules tested against human Phosphatase and Tensin Homolog (PTEN), PTEN (gene 5728) (UniProt P60484) (assay: NVS_ENZ_hPTEN: NovaScreen (NVS) Enzymatic Assay for human Phosphatase and Tensin Homolog (PTEN) (AID 2283203)).
Chain of human Phosphatase and Tensin Homolog (PTEN), PTEN (gene 5728) (P60484 whole entry, looked up): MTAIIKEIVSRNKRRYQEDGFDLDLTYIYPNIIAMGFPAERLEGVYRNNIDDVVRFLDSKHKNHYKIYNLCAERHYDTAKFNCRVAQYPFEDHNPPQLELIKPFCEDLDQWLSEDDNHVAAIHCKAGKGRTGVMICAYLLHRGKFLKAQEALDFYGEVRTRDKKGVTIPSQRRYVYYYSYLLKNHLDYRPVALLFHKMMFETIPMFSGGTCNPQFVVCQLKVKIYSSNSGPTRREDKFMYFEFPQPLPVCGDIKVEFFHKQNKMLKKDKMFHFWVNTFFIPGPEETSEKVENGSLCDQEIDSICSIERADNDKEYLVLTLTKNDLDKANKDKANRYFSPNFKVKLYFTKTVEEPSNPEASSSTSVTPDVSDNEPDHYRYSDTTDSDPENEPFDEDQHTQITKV
Experimental: NVS_ENZ_hPTEN is a biochemical, single-readout assay that uses extracted gene-proteins in a cell-free assay. Measurements were taken 1 hour after chemical dosing in a 384-well plate.NVS_ENZ_hPTEN is one of one assay component(s) measured or calculated from the NVS_ENZ_hPTEN assay. It is designed to make measurements of enzyme activity, a form of enzyme reporter, as detected with fluorescence intensity signals by Fluorescence and electrophoretic mobility shift technology.Data from the assay component NVS_ENZ_hPTEN was analyzed into 1 assay endpoint. This assay endpoint, NVS_ENZ_hPTEN, was analyzed in the positive analysis fitting direction relative to DMSO as the negative control and baseline of activity. Using a type of enzyme reporter, loss-of-signal activity can be used to understand changes in the enzymatic activity as they relate to the gene PTEN. Furthermore, this assay endpoint can be referred to as a primary readout, because this assay has produced multiple assay endpoints where this one serves a enzymatic activity function. To generalize the intended target to other relatable targets, this assay endpoint is annotated to the phosphatase intended target family, where the subfamily is dual-specific phosphatase.
Binding assays used specific radioligands (tritiated, iodinated) with non-radioactive competitive displacement ligands in agonist or antagonist protocols (as indicated) and various reference compounds and inhibitors to titrate specific binding to receptors and transporters. Most enzyme assays (CYPs, kinases, phosphatases, proteases, HDACs) used recombinant protein and specific substrates (fluorescence mostly, some colorimetric and radioactive) and inhibitors, followed by a biochemical separation of substrate and product. All assays for the biochemical HTS were initially run in duplicate at a single concentration (10 uM for CYP450 assays and 25 uM for all others). […] Each assay was run with positive and negative controls, and concurrent controls on every plate. The follow-up (secondary) screen tested active chemical-pairs in concentration series, as well as a few additional assays not tested in the primary screen, some selected negative inactives, and several cases re-run in the concentration series for confirmatory purposes.

| Compound | outcome | AC50 |
| --- | --- | --- |
| COC[C@H](C)N(C(=O)CCl)c1c(C)csc1C | inactive | – |
| CN(CCCC(=O)c1cccnc1)N=O | – | 2.29 nM (active) |
| N#CCc1ccc(Cl)cc1 | – | 1320 nM (active) |
| O=C(c1ccccc1)C(Cl)Cl | – | 14100 nM (active) |
| COP(=S)(OC)Oc1cc(Cl)c(Cl)cc1Cl | inactive | – |
